Reference: PubChem BioAssay (NCATS)
Inconclusive results are not listed. Where a call stands in place of a potency, no number is given. Active and inactive are the calls of the source. The call rests on the fitted dose curve; in most records, active means well fitted curve in the direction sought with a large enough effect; inconclusive means small, poorly fitted or top-dose-only effect, or another doubt; inactive means no such curve, though single readings can be large; an effect the other way counts as inactive or inconclusive.

Tested on: not listed separately
Assay: P-glycoprotein substrates identified in KB-8-5-11 adenocarcinoma cell line, qHTS therapeutic library screen (AID 1346987); further: nearly all actives have a fitted effect of over 65% in size
Conditions: KB-8-5-11 (P-gp overexpressing) viability, CellTiter-Glo, 72 h; series mostly up to 44.5 µM
Summary of the method: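 Human cervical adenocarcinoma KB-8-5-11 cells, selected in colchicine to over-express P-gp and assayed without it, were exposed for 72 h to titrated compounds. An ATP-based luminescent viability signal gave AC50.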

SMILES | Potency | activity change, negative = cytotoxicity | outcome
CC1=C(CO)CC(C(C)C2CCC3C4CC=C5CC(OC6OC(COC7OC(CO)C(O)C(O)C7O)C(O)C(O)C6O)CC(O)C5(C)C4CCC23C)OC1=O (stereo not drawn) | inactive |  | 
COc1c2c(c(C)c3c1C(=O)OC3)OC1(C)CC(O)C34OC(O)(CCC3(C)C1C2)OC4(C)C (stereo not drawn) | inactive |  | 
CC(C)C1(O)C=C2C(=O)CC3C(C)(C(=O)O)CCCC3(C)C2CC1 (stereo not drawn) | inactive |  | 
CC(=O)O[C@@H]1[C@H](OC(C)=O)C[C@@]2(C)C(CC[C@@H](C)[C@]23Cc2c(O)cc4c(c2O3)CN([C@@H](CCC(=O)O)C(=O)O)C4=O)C1(C)C (stereo partly drawn) | inactive |  | 
C=CC(C)(CCC=C(C)C)O[C@@H]1O[C@H](CO)[C@@H](O)[C@H](O)[C@H]1O (stereo partly drawn) | inactive |  | 
COCC1OC(n2cnc3c(=O)[nH]cnc32)C(O)C1O (stereo not drawn) | inactive |  | 
CC1(C(=O)O)CCCC2(C)C3CCC4CC3(CCC12)CC4C(=O)O (stereo not drawn) | inactive |  | 
C[C@H]1[C@@H](O)[C@H](O)C2[C@]3(C)C([C@@H](O)[C@H]4OC(=O)[C@@H]1[C@@]24C)[C@](C)(O)C=C[C@H]3O[C@@H]1O[C@H](CO)[C@@H](O)[C@H](O)[C@H]1O (stereo partly drawn) | inactive |  | 
Cc1ccc(Nc2nnc(-c3ccc([N+](=O)[O-])cc3)o2)cc1Cl | inactive |  | 
C=C[C@H]1[C@H](O[C@@H]2O[C@H](CO)[C@@H](O)[C@H](OC(=O)/C=C/c3ccc(O)c(OC)c3)[C@H]2O)OC=C2C(=O)OCC[C@]21O | inactive |  | 
CC(C)=C1C[C@@]2(C)C(=CC1=O)CC[C@@H](O)[C@@H]2C | inactive |  | 
C[C@@H]1CC[C@]2(C(=O)O[C@@H]3O[C@H](CO[C@@H]4O[C@H](CO)[C@@H](O[C@@H]5O[C@@H](C)[C@H](O)[C@@H](O)[C@H]5O)[C@H](O)[C@H]4O)[C@@H](O)[C@H](O)[C@H]3O)CC[C@]3(C)C(=CCC4[C@@]5(C)C[C@@H](O)[C@H](O)[C@@](C)(CO)C5CC[C@]43C)C2[C@H]1C (stereo partly drawn) |  | 2.95% [at 9.29 µM] (inactive) | 
CC(=O)N[C@H]1[C@H](O[C@H]2CC[C@]3(C)C4CC=C5[C@@H]6CC(C)(C)CC[C@]6(C(=O)O)[C@H](O)C[C@@]5(C)[C@]4(C)CC[C@H]3C2(C)C)O[C@H](CO)[C@@H](O)[C@@H]1O (stereo partly drawn) | inactive |  | 
C/C=C(\C)C(=O)OC[C@H]1O[C@@H](O[C@H]2[C@@H](O[C@H]3O[C@H](CO)[C@@H](O)[C@H](O)[C@H]3O[C@@H]3O[C@H](CO)[C@@H](O)[C@H](O)[C@H]3O)O[C@H](COC(=O)/C(C)=C/C)[C@@H](O)[C@@H]2O)[C@H](O)[C@@H](O)[C@@H]1O |  |  | inactive [at 9.29 µM]

Tested on: Zika virus NS2B-NS3 protease (unlinked complex)
Assay: Primary screen GU Rhodamine qHTS for Zika virus inhibitors: Unlinked NS2B-NS3 protease assay (AID 1347159); further: nearly all actives have a fitted effect of over 60% in size
Conditions: Recombinant ZIKV NS2B-NS3 protease, Rhodamine110 substrate fluorescence; series mostly up to 107 µM
Summary of the method: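 Enzyme 25 nM in Tris-HCl pH 8.0 + 0.01% Tween 20; compounds up to 114 microM, 15 min RT dark; + Rhod110 substrate 1.5 microM; read t0 and 15 min; delta fluorescence → % inhibition → 4-parameter Hill fit.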

SMILES | Potency | activity change, negative = inhibition
C[C@@H]1O[C@@H](O[C@H]2[C@H](O)[C@@H](O[C@@H]3O[C@H](CO)[C@H](O)[C@H](O)[C@H]3O)[C@H](O[C@H]3CC[C@@]4(C)C(CC[C@]5(C)C4CC=C4[C@@H]6CC(C)(C)CC[C@]6(C(=O)O[C@@H]6O[C@H](CO)[C@@H](O)[C@H](O)[C@H]6O)CC[C@]45C)C3(C)C)O[C@@H]2C(=O)O)[C@H](O)[C@H](O)[C@H]1O (stereo partly drawn) | inactive | 
CC(=O)OC(C)C(C)(O)C(=O)O[C@@H]1CC[C@]2(C)CC(=O)C(=C(C)C)C[C@H]2[C@]1(C)OC(C)=O (stereo partly drawn) | inactive | 
CCCCOc1nc(N)c2c(n1)N(Cc1cccc(CN3CCCC3)c1)CC(=O)N2 | inactive | 
COc1ccc(CCC(=O)O)c(O[C@@H]2O[C@H](CO)[C@@H](O)[C@H](O)[C@H]2O)c1 | inactive | 
C[C@@H]1O[C@@H](OC(=O)Cc2ccccc2)[C@H](O)[C@H](O)[C@H]1O | inactive | 
COc1c2c(c(C)c3c1C(=O)OC3)OC1(C)CC(O)C34OC(OC)(CC(O)C3(C)C1C2)OC4(C)C (stereo not drawn) | inactive | 
CC1=C2C(=O)C=C(CO[C@@H]3O[C@H](CO)[C@@H](O)[C@H](O)[C@H]3O)[C@@H]2[C@H]2OC(=O)[C@H](C)[C@@H]2[C@@H](O)C1 | inactive | 
COC1CC(O[C@H]2CC[C@@]3(C)C(=CC[C@]4(O)C3[C@H](O)[C@@H](O)[C@]3(C)[C@@H]([C@H](C)O)CC[C@@]34O)C2)OC(C)C1OC1CC(OC)C(OC2CC(OC)C(OC3OC(C)C(OC4OC(CO)C(O)C(O)C4O)C(OC)C3O)C(C)O2)C(C)O1 (stereo partly drawn) | inactive | 
C/C=C(\C)C(=O)OC1C2(O)CC3=C4CC(=O)OC(c5ccoc5)C4(C)CCC3C(C)(C2=O)C(C(OC(C)=O)C(=O)OC)C1(C)C (stereo not drawn) | inactive | 
CC(=O)/C=C/[C@H]1[C@](C)(O)[C@@H](O)[C@H](O)C2C(C)(C)CCC[C@@]21C (stereo partly drawn) | inactive | 
COc1cc(C2OCC3(O)C(c4ccc(O[C@@H]5O[C@H](CO)[C@@H](O)[C@H](O)[C@H]5O)c(OC)c4)OCC23O)ccc1O (stereo partly drawn) | inactive | 
COc1ccc(/C=C/C(=O)O[C@@H]2[C@@H](O[C@@H]3O[C@H](CO)[C@@H](O)[C@H](O)[C@H]3O)[C@@H](O)[C@H](O[C@H]3C4C=CO[C@@H](O[C@@H]5O[C@H](CO)[C@@H](O)[C@H](O)[C@H]5O)C4[C@@]4(CO)O[C@@H]34)O[C@H]2C)cc1 (stereo partly drawn) | inactive | 
C[C@@H]1C(=O)O[C@H](C)[C@H]1C[C@@H](O)[C@](C)(O)[C@H]1CC[C@@]2(O)C3=CC(=O)[C@@H]4C[C@@H](O)[C@@H](O)C[C@]4(C)C3CC[C@]12C (stereo partly drawn) | inactive | 
Cc1oc2nc3c(c(NC(=O)CN4CCCC4=O)c2c1C)CCCC3 | inactive | 
CC1=C2C[C@@]3(C)[C@@H](CCC[C@@H]3C)C[C@@]2(O)OC1=O | inactive | 
CC(C)(CC(=O)N1CCCC1)NCC(=O)N1C[C@@H](F)C[C@H]1C#N | inactive | 
C=CC(C)(O)CC/C=C(\C)C1CC=C(C)C(=O)O1 (stereo not drawn) | inactive | 
COc1c2ccoc2nc2c(OC)c(O[C@@H]3O[C@@H](C)[C@H](O)[C@@H](O[C@@H]4O[C@H](CO)[C@@H](O)[C@H](O)[C@H]4O)[C@H]3OC(C)=O)ccc12 | inactive | 
COc1cc(/C=C/C(=O)O[C@H]2[C@H](O)[C@@H](CO)O[C@@]2(CO)O[C@H]2O[C@H](CO)[C@@H](O)[C@H](O)[C@H]2O)cc(OC)c1O | inactive | 
CCOC(=O)c1ccc(NC2CCCCC2)c(N)c1 | inactive | 

SMILES | Potency | activity change, negative = inhibition
COc1ccc(C2(O)c3ccccc3NC(=O)C2OC)cc1 (stereo not drawn) | inactive | 
CCOc1nc2c(N)ncnc2n1CC | inactive | 
CC(O)CCc1ccc(O[C@@H]2O[C@H](CO)[C@@H](O)[C@H](O)[C@H]2O)cc1 (stereo partly drawn) | inactive | 
CCOC(=O)C(CCc1ccccc1)NC(C)C(=O)N1Cc2ccccc2CC1C(=O)O (stereo not drawn) | inactive | 
CC(C)=CCC[C@](C)(O[C@@H]1O[C@H](CO[C@@H]2O[C@@H](CO)[C@H](O)[C@H]2O[C@@H]2OC[C@@H](O)[C@H](O)[C@H]2O)[C@@H](O)[C@H](O)[C@H]1O)[C@H]1CC[C@]2(C)[C@@H]1[C@H](O)CC1[C@@]3(C)CC[C@H](O[C@@H]4O[C@H](CO)[C@@H](O)[C@H](O)[C@H]4O[C@@H]4O[C@H](CO)[C@@H](O)[C@H](O)[C@H]4O)C(C)(C)C3CC[C@]12C (stereo partly drawn) |  | 0.816% [at 19.1 µM] (inactive)
CC1=C(CO)CC(C(C)C2CCC3C4CC=C5CC(OC6OC(COC7OC(CO)C(O)C(O)C7O)C(O)C(O)C6O)CC(O)C5(C)C4CCC23C)OC1=O (stereo not drawn) | inactive | 
COc1c2c(c(C)c3c1C(=O)OC3)OC1(C)CC(O)C34OC(O)(CCC3(C)C1C2)OC4(C)C (stereo not drawn) | inactive | 
CC(C)C1(O)C=C2C(=O)CC3C(C)(C(=O)O)CCCC3(C)C2CC1 (stereo not drawn) | inactive | 
CC(=O)O[C@@H]1[C@H](OC(C)=O)C[C@@]2(C)C(CC[C@@H](C)[C@]23Cc2c(O)cc4c(c2O3)CN([C@@H](CCC(=O)O)C(=O)O)C4=O)C1(C)C (stereo partly drawn) | inactive | 
C=CC(C)(CCC=C(C)C)O[C@@H]1O[C@H](CO)[C@@H](O)[C@H](O)[C@H]1O (stereo partly drawn) | inactive | 
COCC1OC(n2cnc3c(=O)[nH]cnc32)C(O)C1O (stereo not drawn) | inactive | 
CC1(C(=O)O)CCCC2(C)C3CCC4CC3(CCC12)CC4C(=O)O (stereo not drawn) | inactive | 
C[C@H]1[C@@H](O)[C@H](O)C2[C@]3(C)C([C@@H](O)[C@H]4OC(=O)[C@@H]1[C@@]24C)[C@](C)(O)C=C[C@H]3O[C@@H]1O[C@H](CO)[C@@H](O)[C@H](O)[C@H]1O (stereo partly drawn) | inactive | 
Cc1ccc(Nc2nnc(-c3ccc([N+](=O)[O-])cc3)o2)cc1Cl | inactive | 
C=C[C@H]1[C@H](O[C@@H]2O[C@H](CO)[C@@H](O)[C@H](OC(=O)/C=C/c3ccc(O)c(OC)c3)[C@H]2O)OC=C2C(=O)OCC[C@]21O | inactive | 
CC(C)=C1C[C@@]2(C)C(=CC1=O)CC[C@@H](O)[C@@H]2C | inactive | 
C[C@@H]1CC[C@]2(C(=O)O[C@@H]3O[C@H](CO[C@@H]4O[C@H](CO)[C@@H](O[C@@H]5O[C@@H](C)[C@H](O)[C@@H](O)[C@H]5O)[C@H](O)[C@H]4O)[C@@H](O)[C@H](O)[C@H]3O)CC[C@]3(C)C(=CCC4[C@@]5(C)C[C@@H](O)[C@H](O)[C@@](C)(CO)C5CC[C@]43C)C2[C@H]1C (stereo partly drawn) | inactive | 
CC(=O)N[C@H]1[C@H](O[C@H]2CC[C@]3(C)C4CC=C5[C@@H]6CC(C)(C)CC[C@]6(C(=O)O)[C@H](O)C[C@@]5(C)[C@]4(C)CC[C@H]3C2(C)C)O[C@H](CO)[C@@H](O)[C@@H]1O (stereo partly drawn) | inactive | 
C/C=C(\C)C(=O)OC[C@H]1O[C@@H](O[C@H]2[C@@H](O[C@H]3O[C@H](CO)[C@@H](O)[C@H](O)[C@H]3O[C@@H]3O[C@H](CO)[C@@H](O)[C@H](O)[C@H]3O)O[C@H](COC(=O)/C(C)=C/C)[C@@H](O)[C@@H]2O)[C@H](O)[C@@H](O)[C@@H]1O | inactive | 
